Screening results deposited in PubChem BioAssay by National Center for Advancing Translational Sciences (NCATS).
Pf growth 48h: inhibits P. falciparum growth in the first generation, 48 h. P. falciparum luciferase growth in erythrocytes, 48 h. Potency, µM (series often up to 28.7 µM), hits mostly inhibitors. 5.9% of 310,000 active; active = well fitted inhibition curve with a large enough effect; inconclusive = small, poorly fitted or top-dose-only effect, or another doubt; inactive = no such curve, though single readings can be large or run the other way
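Firefly luciferase activity from engineered P. falciparum reports growth; inhibitors lower the luminescent signal. Cultures contained 2% hematocrit erythrocytes at 0.1% final parasitemia.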
NS1 inh: influenza NS1 inhibition; Potency, µM (highest dose often 46.1 µM); 0.4% of 270,000 active; AID 2326; also: actives are rising curves; nearly all actives have a fitted effect of over 50% in size
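A cell-based growth assay was used: compounds that relieve NS1-induced slow growth of budding yeast raise OD600. Assay medium was yeast nitrogen base with ammonium sulphate and -URA supplement, pH 6.0, with 2% galactose.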
Pf growth 96h: P. falciparum growth inhibition at 96 hour, primary screen for plastid delayed-death inhibitors. P. falciparum luciferase reporter growth, 96 h. 6.9% of 320,000 active. Potency, µM (highest dose often 28.7 µM), hits mostly inhibitors; active = well fitted inhibition curve with a large enough effect; inconclusive = small, poorly fitted or top-dose-only effect, or another doubt; inactive = no such curve, though single readings can be large or run the other way
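Luminescence readout: decreased luciferase signal marks inhibited growth of reporter-expressing P. falciparum in infected red cells (2% hematocrit, 0.05% parasitemia final), exposed to compound two generations (96 h, 37 C, 5% CO2).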
SARS PLpro yeast: inhibitors of SARS-CoV papain-like protease in yeast | S. cerevisiae expressing SARS-CoV PLpro, growth rescue | Potency, µM (series often up to 32.9 µM), hits mostly activators | 0.19% of 330,000 active | AID 485353; also: nearly all actives have a fitted effect of over 55% in size
Of the large screens only hits and unclear results are named; the others gave an inactive call. Compounds with a hit are over-represented: about 10% of the library has one in this group of screens. Unless noted, calls follow the shape of the full dose curve.

CCN(CC)c1ccc(NC(=O)c2cnccn2)cc1S(=O)(=O)Nc1ccc(OC)cc1	Pf growth 48h inconclusive, Pf growth 96h inconclusive
CCOC(=O)C1=C(C)NC(C)=C(C(=O)OCC)C1c1cccs1	Pf growth 48h 9.3µM, Pf growth 96h 9.3µM
C=C(c1ccccc1C)[n+]1ccccc1	Pf growth 48h 4.7µM, Pf growth 96h 1.7µM
O=C(NCc1ccccn1)c1ccc(OC2CCN(Cc3ccc(F)cc3F)CC2)cc1	Pf growth 48h 12µM
Cc1ccsc1/C=C\C1=NCCCN1C	none (no result: NS1 inh, SARS PLpro yeast)
CC(NC(=O)CC(c1ccccc1)c1cc(Cl)ccc1O)c1ccccc1 (stereo not drawn)	Pf growth 48h inconclusive
CC1Cc2cc(S(=O)(=O)N3CCC(C(=O)N(C)Cc4ccccc4)CC3)ccc2N1C(=O)C1CC1 (stereo not drawn)	Pf growth 48h 13µM, Pf growth 96h 10µM
CCCCCn1c(=O)c(C(=O)NCc2ccncc2)c(O)c2ccccc21	Pf growth 48h 1.65µM
COc1ccccc1OC(=O)CCc1nc2ccccc2s1	Pf growth 48h 10µM (no result: NS1 inh)
Cc1ccc2oc(=O)c3cnn(CC(=O)NC4CCN(Cc5ccccc5)CC4)c3c2c1	Pf growth 96h 2.3µM (no result: Pf growth 48h)
CCCCCCCCOC(=O)C1=C(C)Nc2nnnn2C1c1cccs1 (stereo not drawn)	none (no result: Pf growth 48h, Pf growth 96h)
COc1ccc(-c2cc3ccccc3oc2=O)cc1NC(=O)c1ccc([N+](=O)[O-])o1	Pf growth 48h inconclusive, Pf growth 96h 2.6µM
CCC(C)NC(=O)CSc1nnc(-c2cc(OC)c(OC)c(OC)c2)c(-c2cc(OC)c(OC)c(OC)c2)n1 (stereo not drawn)	Pf growth 48h 10µM
Clc1ccc2c(c1)C(c1ccccc1Cl)=NCc1nnc(N3CCN(CCSc4ccccc4)CC3)n1-2	none
CCCCn1c(N)c(N(CC)C(=O)c2ccc([N+](=O)[O-])c(C)c2)c(=O)[nH]c1=O	none
CC(C)CC(=O)OC1C(N2CCOCC2)c2c(ccc(/C=C/C(=O)N3CCOCC3)c2O)OC1(C)C (stereo not drawn)	Pf growth 48h inconclusive, Pf growth 96h 2.6µM
COCC(C)n1c(SCC(=O)NCCC2=CCCCC2)nc2ccccc2c1=O (stereo not drawn)	Pf growth 96h 8.28µM (no result: Pf growth 48h)
CC(C)Nc1ccc(Nc2ccccc2)cc1	Pf growth 48h 4.1µM, Pf growth 96h 2.6µM (no result: NS1 inh)
CCNC(=O)c1ccc(CSc2ccc(Cl)cc2)cc1	Pf growth 48h 4.65µM, Pf growth 96h inconclusive
O=C(NCC(=O)N(Cc1ccco1)C(C(=O)NC1CCCCC1)c1cccnc1)c1ccco1 (stereo not drawn)	none
COc1cccc(CN2CCC(Oc3ccc(C(=O)NCc4ccccn4)cc3)CC2)c1O	Pf growth 48h inconclusive, Pf growth 96h 6.6µM
NC(=O)C1(N2CCCCC2)CCN(C(=O)NC23CC4CC(CC(C4)C2)C3)CC1	Pf growth 48h inconclusive (no result: Pf growth 96h)
O=C(N/C(=C\c1ccccc1)C(=O)N1CCOCC1)c1cccc(Br)c1	Pf growth 48h inconclusive, Pf growth 96h 7.4µM
O=C1CCC(C(=O)N2CCc3c(Cl)cccc3C2)CN1CCCN1CCOCC1 (stereo not drawn)	none
O=C(N/N=C/c1ccccn1)c1cc(-c2ccc(Cl)cc2)nc2ccccc12	Pf growth 48h 9.28µM, Pf growth 96h 9.28µM
Cc1cc(C)n2nc(CC(=O)NCc3ccccc3Cl)nc2n1	Pf growth 96h 3.3µM
O=CCCCC=O	Pf growth 48h 15µM, Pf growth 96h 12µM (no result: NS1 inh, SARS PLpro yeast)
C[C@@H](CN1C2=NC[C@H](C)N2C[C@H]1Cc1ccc(O)cc1)NC(=O)CCC1CCCCC1	Pf growth 96h inconclusive
N/C(Cc1ccc([N+](=O)[O-])cc1)=N\OC(=O)c1ccc([N+](=O)[O-])cc1	none (no result: Pf growth 48h)
CCCCN(C)C(=O)C1CCC(CNS(=O)(=O)c2ccc3c(c2)CC(C)N3C(C)=O)CC1 (stereo not drawn)	Pf growth 48h inconclusive, Pf growth 96h inconclusive
CCOC(=O)C1CCCN(C(=O)CN2C(=O)COc3ccc(C(C)(C)C)cc32)C1 (stereo not drawn)	Pf growth 48h inconclusive (no result: Pf growth 96h)
COc1cc(C(=O)N[C@H](C(=O)NC2CCCc3ccccc32)C(C)C)cc(OC)c1OC (stereo partly drawn)	none (no result: Pf growth 48h, NS1 inh, Pf growth 96h)
CC(C)(C)[C@H]1C=C(C(=O)N2CCN(Cc3ccc4c(c3)OCO4)CC2)O[C@@H](OCc2ccc(CO)cc2)C1	Pf growth 48h 10µM, Pf growth 96h inconclusive
COc1ccccc1OCC(=O)Nc1nnc(-c2ccco2)s1	none
COc1ccc(NC(=O)CN(C)CC(=O)N2CC(=O)Nc3ccccc32)cc1	none (no result: Pf growth 48h, NS1 inh, Pf growth 96h)
COc1ccccc1-c1noc(-c2cc(OC)c(OC)c(OC)c2)n1	Pf growth 96h inconclusive
CCNC(=S)NNC(=O)c1cc(-c2cccc(OCC)c2)nc2ccccc12	Pf growth 48h inconclusive (no result: Pf growth 96h)
CCN(CC(=O)Nc1ccc(OC)cc1)C(=O)Cc1ccc(OC)c(S(=O)(=O)N2CCOCC2)c1	none (no result: NS1 inh)
CCN(CC)S(=O)(=O)c1cccc(C(=O)Nc2ccc(S(=O)(=O)NC3=NCCCCC3)cc2)c1	Pf growth 48h inconclusive, Pf growth 96h 6.6µM (no result: NS1 inh)
O=C(O)c1c(Cl)c(Cl)c(Cl)c(Cl)c1-c1c2cc(I)c(=O)c(I)c-2oc2c(I)c(O)c(I)cc12	none (no result: NS1 inh, SARS PLpro yeast)
O=C(Cn1c2ccccc2c(=O)c2cc([N+](=O)[O-])ccc21)Nc1ccccc1Cl	Pf growth 48h inconclusive, Pf growth 96h 9.3µM
COC(=O)C1=C(C)NC(C)=C(C(=O)OC(C)C)[C@H]1c1cccc2nonc12	Pf growth 48h 4.5µM, Pf growth 96h 2.6µM (no result: NS1 inh, SARS PLpro yeast)
COc1ccc(-n2c(C)cc(C(=O)C[N+]34CCN(CC3)CC4)c2C)cc1	Pf growth 96h 5.86µM (no result: NS1 inh)
O=C1Nc2ccccc2C12OCC1(CO2)COC2(OC1)C(=O)Nc1ccccc12 (stereo not drawn)	NS1 inh inconclusive (no result: Pf growth 48h)
CCOC(=O)c1sc2c(c1C)C(c1cccs1)C1=C(CCCC1=O)N2 (stereo not drawn)	Pf growth 48h inconclusive, Pf growth 96h 12µM
COc1cc(NC(=O)c2cc(Cl)ccc2Cl)ccc1-c1cc2ccccc2oc1=O	Pf growth 48h inconclusive, Pf growth 96h 12µM
Cc1cccc2cc(C(c3nnnn3CC3CCCO3)N3CCCc4ccccc43)c(=O)[nH]c12 (stereo not drawn)	Pf growth 48h 9.3µM
Cc1ccc(N/C(CSC(N)=O)=N/S(=O)(=O)c2ccccc2)cc1	Pf growth 96h 3.3µM
COc1cc(CNCCCN2CCOCC2)c(Br)cc1OCC(=O)Nc1ccccc1C	Pf growth 48h 10.4µM, Pf growth 96h inconclusive
CNC(=S)N1N=C(c2ccc(OC)cc2)CC1c1ccc(Cl)cc1Cl (stereo not drawn)	Pf growth 48h 12µM, Pf growth 96h 5.9µM
O=S(=O)(c1ccc(NC(=S)NN=C2CCCCC2)cc1)N1CCOCC1	Pf growth 96h inconclusive
O=C(O)COc1ccccc1C1C2C(=O)N(c3ccc(F)cc3)C(=O)C2ON1c1ccccc1 (stereo not drawn)	NS1 inh inconclusive
CCc1cccc(CC)c1-n1c(SCc2cc(=O)n3ccsc3n2)nnc1-c1cccnc1	Pf growth 48h 15µM, Pf growth 96h 10µM
CCN(CC(=O)NCc1ccc(Cl)cc1)C(=O)CN1C(=O)NC(CC)(c2ccccc2)C1=O (stereo not drawn)	none
Cc1cc(C)c(NC(=O)CN(C)C(=O)C2CC(=O)N(c3cccc4ccccc34)C2)c(C)c1 (stereo not drawn)	Pf growth 48h inconclusive, Pf growth 96h inconclusive (no result: NS1 inh)
